According to PubChem BioAssay AID1159580 (chemical genetic matrix, 2015):
Values joined by “and” are separate entries in the source; they are usually repeats but may differ in a detail not shown here. Equal entries are not always repeated. About 2,000 (36%) of roughly 5,500 compounds were called active. Inconclusive results (about 18%) are left out. No stated cut-off is given here; in the data, active means normalized growth mostly below about 0.91 (no sharp cut-off); inconclusive means no clear call, values can overlap the other calls; inactive means mostly above about 0.92. This is one part of the list.

Test: chemical genetic growth profiling, strain panel (AID 1159580);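 further: tested at 20 µM; growth read once vehicle control cultures reached saturation at 30 °C; 1 = growth at the plate median or of vehicle wells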
Details: S. cerevisiae deletion strains, growth OD

Measured: normalized growth

CC[C@H](/C=C/C(C)C1CCC2C3CCC4=CC(=O)CC[C@]4(C)C3CC[C@]12C)C(C)C (some centres not stated)
inactive: locus YBR021W, strain FUR4, stronger effect = lower value 1.01 | locus YBR229C, strain ROT2, stronger effect = lower value 1 | locus YCL029C, strain bik1, stronger effect = lower value 1.02 | locus YDL035C, strain GPR1, stronger effect = lower value 1.02 | locus YDL074C, strain BRE1, stronger effect = lower value 1.02 | locus YDL101C, strain DUN1, stronger effect = lower value 1.01 | locus YDL134C, strain PPH21, stronger effect = lower value 1.03 | locus YDL185W, strain tfp1, stronger effect = lower value 1.01 | locus YDL192W, strain arf1, stronger effect = lower value 1 | locus YDR101C, strain arx1, stronger effect = lower value 1.01 | locus YDR162C, strain NBP2, stronger effect = lower value 1.03 | locus YDR318W, strain mcm21, stronger effect = lower value 1 | locus YDR388W, stronger effect = lower value 1.01 | locus YDR502C, strain sam2, stronger effect = lower value 1.02 | locus YEL061C, strain CIN8, stronger effect = lower value 1 | locus YER110C, stronger effect = lower value 1 | locus YER155C, strain BEM2, stronger effect = lower value 1.01 | locus YER167W, strain BCK2, stronger effect = lower value 1.02 | locus YGL078C, strain dbp3, stronger effect = lower value 1.01 | locus YGL086W, strain mad1, stronger effect = lower value 0.997 | locus YGL248W, strain PDE1, stronger effect = lower value 1.02 | locus YGR078C, strain PAC10, stronger effect = lower value 1.03 | locus YGR135W, strain pre9, stronger effect = lower value 1 | locus YGR252W, strain gcn5, stronger effect = lower value 1.01 | locus YHR030C, strain SLT2, stronger effect = lower value 1.01 and 1.1 | locus YHR079C, strain IRE1 (second series), stronger effect = lower value 0.991 | locus YHR079C, strain IRE1, stronger effect = lower value 1.07 | locus YHR094C, strain hxt1, stronger effect = lower value 0.99 | locus YHR129C, strain ARP1, stronger effect = lower value 1.01 | locus YHR200W, strain rpn10, stronger effect = lower value 1 | locus YIL066C, strain RNR3, stronger effect = lower value 1.03 | locus YIL073C, strain SPO22, stronger effect = lower value 1.05 | locus YIL125W, strain kgd1, stronger effect = lower value 1.01 | locus YIR030C, strain dcg1, stronger effect = lower value 1 | locus YJL095W, strain BCK1, stronger effect = lower value 1.02 and 1.05 | locus YJL134W, strain LCB3, stronger effect = lower value 1.01 | locus YJL168C, strain set2, stronger effect = lower value 1 | locus YJL187C, strain SWE1 (second series), stronger effect = lower value 1.02 | locus YJR043C, strain POL32, stronger effect = lower value 1.03 | locus YJR066W, strain TOR1, stronger effect = lower value 0.985 | locus YJR075W, strain HOC1, stronger effect = lower value 1.02 | locus YKL009W, strain mrt4, stronger effect = lower value 1.04 | locus YKL068W, stronger effect = lower value 1.01 | locus YKL085W, strain MDH1 (second series), stronger effect = lower value 1.01 | locus YKL085W, strain MDH1, stronger effect = lower value 1.01 | locus YKL190W, strain CNB1, stronger effect = lower value 1.01 | locus YKR001C, strain vps1, stronger effect = lower value 1.02 | locus YLR039C, strain RIC1, stronger effect = lower value 1.07 | locus YLR058C, strain SHM2, stronger effect = lower value 1.01 | locus YLR102C, strain apc9, stronger effect = lower value 0.999 | locus YLR113W, strain HOG1, stronger effect = lower value 1.04 | locus YLR262C, strain YPT6, stronger effect = lower value 1.06 | locus YLR268W, strain sec22, stronger effect = lower value 1.02 | locus YLR330W, strain CHS5, stronger effect = lower value 1.01 | locus YLR342W, strain FKS1 (second series), stronger effect = lower value 0.996 | locus YLR371W, strain rom2, stronger effect = lower value 1.02 | locus YLR418C, strain cdc73, stronger effect = lower value 1.01 | locus YML016C, strain PPZ1, stronger effect = lower value 1 | locus YML032C, strain rad52, stronger effect = lower value 1.01 | locus YML124C, strain tub3, stronger effect = lower value 1 | locus YMR078C, strain ctf18, stronger effect = lower value 1 | locus YMR223W, strain ubp8, stronger effect = lower value 1.01 | locus YMR263W, strain SAP30, stronger effect = lower value 1.01 | locus YMR307W, strain GAS1, stronger effect = lower value 1.04 | locus YNL067W, strain RPL9B, stronger effect = lower value 1.02 | locus YNL153C, strain GIM3, stronger effect = lower value 1.01 | locus YNL183C, strain NPR1, stronger effect = lower value 0.996 | locus YNL233W, strain BNI4, stronger effect = lower value 1.02 | locus YNL250W, strain rad50, stronger effect = lower value 1 | locus YNL271C, strain bni1, stronger effect = lower value 1.01 | locus YNL298W, strain CLA4, stronger effect = lower value 1 | locus YNL307C, strain MCK1, stronger effect = lower value 1.01 | locus YNL322C, strain KRE1, stronger effect = lower value 1.02 | locus YNR052C, strain pop2, stronger effect = lower value 1.01 | locus YOL006C, strain TOP1, stronger effect = lower value 1.13 | locus YOL012C, strain htz1 1.25 | locus YOL147C, strain pex11, stronger effect = lower value 1 | locus YOR061W, strain CKA2, stronger effect = lower value 1.01 | locus YOR069W, strain VPS5, stronger effect = lower value 1.01 | locus YOR136W, strain idh2, stronger effect = lower value 1 | locus YOR144C, strain elg1, stronger effect = lower value 0.994 | locus YOR184W, strain ser1, stronger effect = lower value 0.999 | locus YOR231W, strain MKK1, stronger effect = lower value 1.08 | locus YOR316C, strain cot1, stronger effect = lower value 1 | locus YPL055C, strain LGE1, stronger effect = lower value 1.04 | locus YPL241C, strain CIN2, stronger effect = lower value 1.01 | locus YPL256C, strain CLN2, stronger effect = lower value 1.03 | locus YPR119W, strain clb2, stronger effect = lower value 1 | locus YPR141C, strain kar3, stronger effect = lower value 1.01 | locus YPR163C, strain tif3, stronger effect = lower value 1.01 | locus YPR167C, strain met16, stronger effect = lower value 1.03 | strain wtn01, stronger effect = lower value 0.992
